Where a name gives a salt, the structure may show the parent alone. ± gives the uncertainty stated by the source.
Test system: Candida albicans SNY425 biofilm
Experiment: biofilm OD600 with compound plus antifungal (OD600 (absorbance)); higher = more biofilm remaining
[1] = assay detail: disruption of 24-h mature biofilm (compound + antifungal for a second 24 h)
[2] = assay detail: sustained inhibition (compound + antifungal during 90-min adherence and 24-h growth)

SMILES | biofilm OD600 [1] | biofilm OD600 [2]
CC(C)C[C@H](NC(=O)[C@H]1O[C@@H]1C(=O)O)C(=O)NCCCCN=C(N)N + C[C@@H]1[C@H](O)[C@@H](C)/C=C/C=C/C=C/C=C/C=C/C=C/C=C/[C@H](O[C@@H]2O[C@H](C)[C@@H](O)[C@H](N)[C@@H]2O)C[C@@H]2O[C@](O)(C[C@@H](O)C[C@@H](O)[C@H](O)CC[C@@H](O)C[C@@H](O)CC(=O)O[C@H]1C)C[C@H](O)[C@H]2C(=O)O [amphotericin B] (first compound 12.5 µM) | 0.266 ± 0.0082 | 0.209 ± 0.0073
NCCCC[C@H](N[C@@H](CCc1ccccc1)C(=O)O)C(=O)N1CCC[C@H]1C(=O)O [Lisinopril] + OC(Cn1cncn1)(Cn1cncn1)c1ccc(F)cc1F [fluconazole] (first compound 12.5 µM) | 0.26 ± 0.0069 | 0.118 ± 0.015
O=C(NCCCCN1CCOCC1)c1cc2ccccc2o1 + OC(Cn1cncn1)(Cn1cncn1)c1ccc(F)cc1F [fluconazole] (first compound 12.5 µM) | 0.258 ± 0.0098 | 0.158 ± 0.008
CC(C)CCNC(=O)[C@H](CC(C)C)NC(=O)[C@H]1O[C@@H]1C(=O)O + CC[C@H](C)C[C@H](C)CCCCCCCCC(=O)N[C@H]1C[C@@H](O)[C@@H](NCCN)NC(=O)[C@@H]2[C@@H](O)CCN2C(=O)[C@H]([C@H](O)CCN)NC(=O)[C@H]([C@H](O)[C@@H](O)c2ccc(O)cc2)NC(=O)[C@@H]2C[C@@H](O)CN2C(=O)[C@H]([C@@H](C)O)NC1=O [caspofungin] (first compound 12.5 µM) | 0.268 ± 0.0056 | 0.17 ± 0.01
N=C(N)Nc1ccc(C(=O)Oc2ccc3cc(C(=N)N)ccc3c2)cc1 [Nafamostat mesylate] + CC[C@H](C)C[C@H](C)CCCCCCCCC(=O)N[C@H]1C[C@@H](O)[C@@H](NCCN)NC(=O)[C@@H]2[C@@H](O)CCN2C(=O)[C@H]([C@H](O)CCN)NC(=O)[C@H]([C@H](O)[C@@H](O)c2ccc(O)cc2)NC(=O)[C@@H]2C[C@@H](O)CN2C(=O)[C@H]([C@@H](C)O)NC1=O [caspofungin] (first compound 12.5 µM) | 0.25 ± 0.0081 | 0.162 ± 0.012
C[C@H](NC(=O)[C@@H]1CCCN1C(=O)[C@@H]1CCCN1C(=O)[C@@H](O)[C@H](N)Cc1ccccc1)C(N)=O [Apstatin] + CC[C@H](C)C[C@H](C)CCCCCCCCC(=O)N[C@H]1C[C@@H](O)[C@@H](NCCN)NC(=O)[C@@H]2[C@@H](O)CCN2C(=O)[C@H]([C@H](O)CCN)NC(=O)[C@H]([C@H](O)[C@@H](O)c2ccc(O)cc2)NC(=O)[C@@H]2C[C@@H](O)CN2C(=O)[C@H]([C@@H](C)O)NC1=O [caspofungin] (first compound 12.5 µM) | 0.292 ± 0.0095 | 0.185 ± 0.0079
Nc1ccc(CC(CC(=O)O)C(=O)O)cc1 [4-Amino-D, L-benzylsuccinic acid] + CC[C@H](C)C[C@H](C)CCCCCCCCC(=O)N[C@H]1C[C@@H](O)[C@@H](NCCN)NC(=O)[C@@H]2[C@@H](O)CCN2C(=O)[C@H]([C@H](O)CCN)NC(=O)[C@H]([C@H](O)[C@@H](O)c2ccc(O)cc2)NC(=O)[C@@H]2C[C@@H](O)CN2C(=O)[C@H]([C@@H](C)O)NC1=O [caspofungin] (first compound 12.5 µM) | 0.295 ± 0.016 | 0.187 ± 0.0071
NC(N)=NCCC[C@H](NC(=O)[C@@H]1CCCN1C(=O)[C@H](N)Cc1ccccc1)C(=O)CCl + CC[C@H](C)C[C@H](C)CCCCCCCCC(=O)N[C@H]1C[C@@H](O)[C@@H](NCCN)NC(=O)[C@@H]2[C@@H](O)CCN2C(=O)[C@H]([C@H](O)CCN)NC(=O)[C@H]([C@H](O)[C@@H](O)c2ccc(O)cc2)NC(=O)[C@@H]2C[C@@H](O)CN2C(=O)[C@H]([C@@H](C)O)NC1=O [caspofungin] (first compound 12.5 µM) | 0.274 ± 0.0098 | 0.189 ± 0.011
Cc1cccc(C)c1OCC(=O)N[C@@H](Cc1ccccc1)[C@@H](O)C[C@H](Cc1ccccc1)NC(=O)[C@H](C(C)C)N1CCCNC1=O [lopinavir] + CC[C@H](C)C[C@H](C)CCCCCCCCC(=O)N[C@H]1C[C@@H](O)[C@@H](NCCN)NC(=O)[C@@H]2[C@@H](O)CCN2C(=O)[C@H]([C@H](O)CCN)NC(=O)[C@H]([C@H](O)[C@@H](O)c2ccc(O)cc2)NC(=O)[C@@H]2C[C@@H](O)CN2C(=O)[C@H]([C@@H](C)O)NC1=O [caspofungin] (first compound 12.5 µM) | 0.153 ± 0.0047 | 0.0941 ± 0.0079

— the supplement of paper PMC7261846
